Source: PubChem BioAssay
PGC1a acetyl inh = PGC1a acetylation modulation, inhibitor mode; U2OS PGC1a acetylation, AlphaScreen anti-acetyl-lysine; with virally co-expressed GCN5 acetyltransferase; inhibition, % at 15.6 µM; 350,000 compounds, 0.17% hits;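 active = every replicate shows inhibition of at least 40%; inconclusive = mean inhibition at least 40% but some replicate below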;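 also: 0% = neutral control wells and 100% = positive control wells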
Statin myotox sup = protects C2C12 myotubes from simvastatin toxicity; ATP luminescence, 48 h; scaled: DMSO 0, geranylgeraniol control 100; rescue of ATP level, % at 7.49 µM; 330,000 compounds, 0.78% hits; AID 602340;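 active = mean ATP rescue above about 67%, or every replicate alone reaching that limit, limit read from the data, passing the limit was not always enough; inconclusive = no clear call, values can overlap the other calls; inactive = mean under the limit and some replicate under it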;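 also: myotubes were challenged with 10 µM simvastatin during compound exposure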
miR122 inh = inhibitors of miR-122 in Huh7 cells; Huh7 miR-122 Renilla luciferase sensor, 48 h; neutral wells = 0, positive control = 100; activation (reporter increase), % at 12.5 µM; 340,000 compounds, 0.3% hits;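 active = mean replicate activation score at least 90 and every replicate individually at or above 90; inconclusive = only one of the two criteria met; inactive = neither criterion met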;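 also: higher luciferase means less miR-122 activity so hits act as miR-122 inhibitors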
DENV2 CPE = protects cells from dengue virus 2 cytopathic effect; DENV2-infected cells, cytopathic effect rescue, plate reader; CPE inhibition, % at 9.99 µM; 350,000 compounds, 1.7% hits; in the data active = CPE inhibition above about 20%, passing the limit was not always enough; inconclusive = no clear call, values can overlap the other calls; tested in BHK-21 cells;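 also: 0% = median of neutral control wells and 100% = median of positive control wells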
PvdQ acylase = blocks Pseudomonas aeruginosa PvdQ acylase activity; purified PvdQ acylase, fluorescence plate reader; inhibition, % at 10 µM; 340,000 compounds, 0.063% hits; AID 488965; in the data active = inhibition above about 30%, passing the limit was not always enough; inconclusive = no clear call, values can overlap the other calls;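 also: 0% = vehicle neutral wells and 100% = reference inhibitor wells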
* = called active by the depositor; ? = inconclusive; / = no result given; ! = a repeat was not active; [ ] = dose if it differs, or a comment. Most compounds without a hit are left out; they make up all but 2.2% or so of the library.

SMILES	PGC1a acetyl inh	Statin myotox sup	miR122 inh	DENV2 CPE	PvdQ acylase
CC(C)N(Cc1ccccc1)C(=O)COC(=O)c1cnc(Cl)c(Cl)c1	-13	2	0	67*	-14
C[C@@H]1CN([C@@H](C)CO)C(=O)c2cc(NS(=O)(=O)c3ccc(Cl)cc3)ccc2O[C@@H](C)CCCCO[C@H]1CN(C)S(=O)(=O)c1cccs1	1	/	7[16.7 µM]	36*	/
C[C@@H]1CN([C@@H](C)CO)C(=O)Cc2cc(NC(=O)Nc3ccc(C(F)(F)F)cc3)ccc2O[C@H]1CN(C)C(=O)Nc1ccc(C(F)(F)F)cc1	-2	6	10[16.7 µM]	53*	/
O=C(CN1CCN(S(=O)(=O)c2ccccc2F)CC1)NC1CCCC1	10	/	/	22*	-5
Cn1cc(CC(=O)Nc2ccc(Nc3cccnc3)cc2)c2ccccc21	/	/	/	54*	/
COc1ccc(NC(=O)N(C)C[C@@H]2Oc3c(NS(=O)(=O)c4ccc(OC)cc4)cccc3C(=O)N([C@@H](C)CO)C[C@H]2C)cc1	8	6	-1[16.7 µM]	-11	/
CCOC(=O)C1CCN(c2ccc([N+](=O)[O-])cc2)CC1	/	/	/	-1	37*
O=C(NC1CCCCCCC1)c1cccc(Cl)c1	/	-4	-3	2	74*
O=C(Cc1c(F)c(F)c(F)c(F)c1F)OC12CC3CC(C1)C(=O)C(C3)C2	8	-10	4	/	-22
Cc1ccccc1NC(=O)CN1C(=O)CSc2ccccc21	2	8	-6	-4	-7
COc1ccc(CN(C)C[C@@H]2OCCCC[C@@H](C)Oc3ccc(NC(=O)NC(C)C)cc3C(=O)N([C@@H](C)CO)C[C@@H]2C)cc1	3	22	1[16.7 µM]	-7	/
CCCNC(=O)C[C@H]1C[C@H]2c3cc(NC(=O)NC4CCCC4)ccc3O[C@H]2[C@H](CO)O1	6	-1	-3[16.7 µM]	5	/
O=C(c1ccccc1)N1C[C@H]2[C@@H](c3ccccc31)[C@@H](CO)N2Cc1cocn1	2	-14	25[16.7 µM]	?	/
C[C@H]1CN([C@@H](C)CO)C(=O)c2cc(NC(=O)C3CC3)ccc2O[C@@H]1CN(C)CC1CCCCC1	-9	81*	5[16.7 µM]	8	/
N#C[C@H]1[C@@H](c2ccccc2)[C@H](CO)N1S(=O)(=O)c1ccc(-c2ccccc2)cc1	-2	-18	/	-11	/
COc1cccc(NC(=O)N2[C@@H]3CNC[C@H]2C3c2ccc(-c3cccc(C(=O)N(C)C)c3)cc2)c1 (stereo not given in full)	-2	/	/	3	/
Cc1cc(Cl)c2oc(C(=O)N(C)CCCCN3CCOCC3)c(C)c2c1	8	-8	5	22*	-7
CCS(=O)(=O)N1CC(=O)N2[C@H](CO)[C@@H](c3ccc(C#CCC4CCCC4)cc3)[C@H]2C1	-5	/	/	0	/
C[C@H](CO)N1C[C@H](C)[C@@H](CN(C)S(C)(=O)=O)Oc2ccc(NS(=O)(=O)c3cccs3)cc2C1=O	8	7	-3[16.7 µM]	-6	/
COc1ccc(CN(C)C[C@@H]2Oc3ccc(NS(C)(=O)=O)cc3C(=O)N([C@H](C)CO)C[C@H]2C)cc1	6	-2	-7[16.7 µM]	25*	/
Cc1ccc(S(=O)(=O)Nc2cccc(C(=O)NCCCn3ccnc3)c2)cc1F	/	-1	/	54*	-10
CC=Cc1ccc2n(c1=O)C[C@@H]1[C@@H](CO)[C@H](C(=O)NCCC)[C@H]2N1Cc1nccs1 (mixture of isomers)	/	-14	1[16.7 µM]	2	/
NC(=O)c1cc(Cl)cn(-c2ccccc2)c1=O	-4	5	-3	82*	4
C[C@@H]1CN([C@@H](C)CO)C(=O)Cc2cc(NC(=O)CCN3CCOCC3)ccc2O[C@H]1CN(C)S(=O)(=O)c1cn(C)cn1	6	10	6[16.7 µM]	6	/
COc1ccc(NC(=O)Nc2cccc3c2O[C@@H](CN(C)C(=O)Nc2ccc(OC)cc2)[C@@H](C)CN([C@H](C)CO)C3=O)cc1	8	-22	-6[16.7 µM]	-10	/
SMILES	PGC1a acetyl inh	Statin myotox sup	miR122 inh	DENV2 CPE	PvdQ acylase
C[C@@H]1CN([C@H](C)CO)C(=O)c2cc(NC(=O)NC3CCCCC3)ccc2O[C@H]1CN(C)Cc1ccc2c(c1)OCO2	-3	-32	1[16.7 µM]	-3	/
Cc1nc2ccc(S(=O)(=O)Nc3ccccc3C)cc2s1	3	-11	127*	-7	1
CN(C)/C=C1\N=C(c2cccnc2Oc2ccc(Cl)cc2)OC1=O	-12	115*	0	-3	-1
CC(=O)c1sc(NC(=O)c2oc3ccc(F)cc3c2C)nc1C	1	-11	-13	21*	-2
C[C@@H]1CN([C@@H](C)CO)C(=O)c2cc(NC(=O)CCN3CCOCC3)ccc2O[C@H]1CN(C)S(=O)(=O)c1cn(C)cn1	3	2	-7[16.7 µM]	-13	/
C[C@@H]1CN([C@H](C)CO)C(=O)c2cc(NC(=O)CCCN(C)C)ccc2O[C@@H](C)CCCCO[C@H]1CN(C)C(=O)Nc1ccccc1	-3	/	4[16.7 µM]	-4	/
O=C(c1ccc(F)cc1)N1CC(=O)N2[C@H](CO)[C@@H](c3ccc(C4=CCCC4)cc3)[C@H]2C1	-4	/	/	6	/
CCCNC(=O)N1CCC2(CC1)CN(C(=O)CCC)[C@H](CO)c1[nH]c3cc(OC)ccc3c12	4	/	/	20	/
CCCN(C)C[C@@H]1Oc2ncc(C#Cc3ccc(OC)c(OC)c3)cc2C(=O)N([C@H](C)CO)C[C@@H]1C	-36	26	-6[16.7 µM]	-6	/
O=C(C[C@@H]1CC[C@@H](NC(=O)C2CCC2)[C@@H](CO)O1)NC1CCCCC1	2	-5	/	0	/
CO[C@H]1CN(C)C(=O)c2cc(NC(=O)NC(C)C)ccc2OC[C@@H](C)N(CCC(F)(F)F)C[C@H]1C	0	4	7[16.7 µM]	/	/
C[C@H](CO)N1C[C@H](C)[C@H](CN(C)Cc2ccc(C(=O)Nc3ccccc3N)cc2)Oc2ccc(NC(=O)Cn3cnnn3)cc2C1=O	-13	100*	-6[16.7 µM]	10	/
Brc1ccc(-c2nn3c(Cc4ccccc4)nnc3s2)o1	-39	72*	4	/	5
CC1(C(=O)NCc2ccccc2)CN(S(C)(=O)=O)CC(=O)N1CCc1ccccc1F (stereo not given)	/	/	/	74*	/
CO[C@H]1CN(C)C(=O)c2ccc(NS(=O)(=O)c3ccc(C)cc3)cc2OC[C@@H](C)NC[C@H]1C	-4	-6	1[16.7 µM]	-9	/
CC(=O)N1[C@H](CO)[C@H](c2ccccc2)C12CN(S(=O)(=O)c1ccccc1)C2	/	/	/	-12	/
CN(C)C(=O)c1ccc(-c2ccc3c(c2)[C@H]2[C@H](CCN2C(=O)C2CCCCC2)[C@H](CO)N3C)cc1	-11	/	/	10	/
COCCCNc1ccn2nc(-c3ccc(Cl)cc3)cc2n1	/	2	1	30*	/
O=C(Nc1ccccn1)c1ccc(C(=O)c2ccccc2)cc1	8	13	-5	-7	1
